In PubChem BioAssay:
Active and inactive are the calls of the source. Unless noted, the rule behind the calls is not given here.

Legend:
[1] = system: Wnt5a (protein binding on small-molecule microarray); assay: small molecules binding Wnt5a protein – biophysical, small-molecule microarray, 635/667 nm fluorescence, primary screen (AID 1142); conditions: 635 nm fluorescence, higher = more signal;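 note: fluorescence read at 667 nm with signal to noise per printed feature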
[2] = ATP-based viability of Huh7 replicon cells – cell-based, CellTiter-Glo luminescence, basal, 48 h, cytotoxicity control for HCV replication inhibitor project, primary screen (AID 1143); conditions: higher = more signal, called active from +8 up or from −8 down;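 note: Huh7 hepatoma cells carrying a hepatitis C replication reporter with no stimulus; test concentration not given here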
[3] = Pseudomonas biofilm growth suppression – PAO1 strain, BacTiter-Glo luminescence, LB-PBS, primary screen (AID 1144); conditions: P. aeruginosa PAO1 biofilm, 12 h, higher = more signal
[4] = basal CRE-LacZ reporter activity in PC12 – cell-based, unstimulated, primary screen (AID 1145); conditions: no forskolin, luminescence, 4.5 h, higher = more signal, called active from +8 up or from −8 down
[5] = forskolin-driven CRE-LacZ activity in PC12 – cell-based, CRE-LacZ reporter, forskolin-stimulated, primary screen (AID 1146); conditions: luminescence, 4.5 h, higher = more signal, called active from +8 up or from −8 down;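 note: PC12 cells with 6xCRE LacZ reporter stimulated by forskolin 10 µM; beta-galactosidase reporter signal reflecting CREB driven transcription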
[6] = molecular target: Streptavidin (Streptomyces avidinii) (UniProt P22629); assay: compounds binding control protein streptavidin – biophysical, small-molecule microarray, 635/667 nm fluorescence, artefact control for SMM compound annotation, primary screen (AID 1147); conditions: higher = more signal;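 note: signal reflects streptavidin binding to arrayed compounds as a control protein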
[7] = probe aInhba binding on compound microarray – biochemical, small-molecule microarray, 635/667 nm fluorescence, primary screen (AID 1148); conditions: higher = more signal;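 note: score merges 667nm spot fluorescence with signal-to-noise for antibody binding to printed compounds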
[8] = molecular target: Torsin-1A (Homo sapiens) (UniProt O14656); assay: TOR1A wild-type binding on microarray – cell lysate, small-molecule microarray, lysate, 635/667 nm, primary screen (AID 1149); conditions: COS7 hTOR1A-WT lysate, 635 nm fluorescence, higher = more signal
[9] = molecular target: Torsin-1A (Homo sapiens) (UniProt O14656); assay: torsin A mutant lysate binding on microarrays – cell lysate, small-molecule microarray, COS7 lysate, 635/667 nm fluorescence, primary screen (AID 1150); conditions: COS7 hTOR1A mutant lysate, 635 nm fluorescence, higher = more signal;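 note: score pools 667 nm emission and signal to noise measuring lysate protein binding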
[10] = system: Sonic hedgehog protein (Shh); assay: Sonic hedgehog microarray binding compounds – biochemical, small-molecule microarray, 635/667 nm fluorescence, primary screen (AID 1151); conditions: 635 nm fluorescence, higher = more signal;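 note: Shh protein binding to compounds spotted on small-molecule microarray slides; score combines spot fluorescence intensity with signal-to-noise across triplicate slides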

Sequence of Streptavidin (Streptomyces avidinii) (P22629 whole entry, looked up): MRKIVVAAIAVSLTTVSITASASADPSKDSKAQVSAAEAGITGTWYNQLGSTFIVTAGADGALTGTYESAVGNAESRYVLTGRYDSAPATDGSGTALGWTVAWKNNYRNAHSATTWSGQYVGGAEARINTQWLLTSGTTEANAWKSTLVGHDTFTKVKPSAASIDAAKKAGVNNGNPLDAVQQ
Sequence of Torsin-1A (Homo sapiens) (O14656 whole entry, looked up): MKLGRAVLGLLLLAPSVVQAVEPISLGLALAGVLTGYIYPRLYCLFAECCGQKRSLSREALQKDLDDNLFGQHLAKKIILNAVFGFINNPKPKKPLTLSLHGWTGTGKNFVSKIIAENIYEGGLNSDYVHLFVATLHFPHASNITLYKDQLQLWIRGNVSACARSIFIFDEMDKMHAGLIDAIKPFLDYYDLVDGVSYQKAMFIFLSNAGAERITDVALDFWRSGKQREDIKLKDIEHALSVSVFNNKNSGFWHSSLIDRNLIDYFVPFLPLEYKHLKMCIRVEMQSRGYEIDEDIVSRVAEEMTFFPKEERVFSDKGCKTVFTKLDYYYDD

Row | Compound | composite z-score [1] | z-score [2] | z-score [3] | z-score [4] | z-score [5] | composite z-score [6] | composite z-score [7] | composite z-score [8] | composite z-score [9] | composite z-score [10]
1 | C=CCNC(=O)[C@@H]1[C@H]2C(=O)O[C@H](c3ccccc3)[C@H](c3ccccc3)N2[C@H](c2ccc(OCCO)cc2)[C@@]12C(=O)Nc1ccc(C#CC3=CCCCC3)cc12 | 0.257 | -4.25 (inactive) | -0.188 (inactive) | 0.299 (inactive) | -0.0321 (inactive) | 1.06 | 0.0502 | 0.707 | 0.531 | 1.66
2 | C=C1C(=O)C=C2CN(C(=O)c3ccccc3)[C@@](Cc3ccc(F)cc3)(C(=O)OC)[C@@H]12 | 0.272 | -5.23 (inactive) | 1.1 (inactive) | -0.375 (inactive) | -2.15 (inactive) | 1.87 | 0.49 | 0.172 | 0.73 | -0.0536
3 | CC(C)(C)OC(=O)N1[C@@H](C=C(Br)Br)COC1(C)C | -0.0677 | -2.04 (inactive) | 0.278 (inactive) | -0.104 (inactive) | 0.0695 (inactive) | 0.29 | -0.15 | 0.396 | 0.656 | 0.938
4 | CN(C)CCCC[C@@H]1NC(=O)[C@H]2C[C@@H](C(=O)NCCCCCCNC(=O)CS)[C@@H](c3cccc(OCCO)c3)N2C1=O | 0.1 | 1.17 (inactive) | -0.444 (inactive) | -0.809 (inactive) | -1.09 (inactive) | 0.0448 | -0.101 | 0.0638 | 0.767 | 0.871
5 | C=C(COC)C(=O)CC[C@H](OC(C)=O)c1ccccc1OCCO | 0.0375 | -4.1 (inactive) | -0.0151 (inactive) | 6.35 (inactive) | 4.62 (inactive) | -0.955 | 0.858 | 2.34 | 0.851 | 1.8
6 | COc1ccc(CCNC(=O)[C@@H]2c3ccccc3C(=O)N(Cc3cc(F)cc(C(F)(F)F)c3)[C@H]2c2ccc(CO)cc2)cc1 | 0.0093 | -0.489 (inactive) | 0.869 (inactive) | 0.585 (inactive) | -1.11 (inactive) | 0.234 | 0.396 | 0.642 | 0.478 | 0.618
7 | CCCCCCCCCCC(O)C1C=CC2C(=O)N(C)C(=O)C2N1Nc1ccccc1 (stereo not given) | -0.56 | -0.776 (inactive) | 0.178 (inactive) | 0.819 (inactive) | 0.848 (inactive) | -0.925 | -0.474 | -0.0378 | 0.213 | -1.5
8 | COC(=O)[C@@]1(Cc2ccc(F)cc2)[C@H]2c3cc(C(=O)N4CCCC4)n(C[C@H](O)CO)c3C[C@H]2CN1C(=O)c1ccccc1 | 0.943 | 0.0849 (inactive) | 0.339 (inactive) | 0.0075 (inactive) | -0.101 (inactive) | 1.12 | 0.674 | 0.0277 | 0.332 | -0.545
9 | COC(=O)[C@@]1(Cc2ccc(F)cc2)[C@H]2c3cc(C(=O)N4CCCC4)n(Cc4ccc(C(F)(F)F)nc4)c3C[C@H]2CN1C(=O)c1ccccc1 | 0.406 | -2.55 (inactive) | 0.193 (inactive) | 0.197 (inactive) | -0.388 (inactive) | 1.99 | -0.025 | 1.45 | 1.14 | -0.388
10 | [N-]=[N+]=Nc1ccccc1C[C@]1(C(N)=O)COC(c2ccc(OCCCO)cc2)=N1 | 0.131 | -3.62 (inactive) | -1.16 (inactive) | 1.33 (inactive) | -1.31 (inactive) | 0.559 | 0.285 | 0.517 | 1.21 | -0.567
11 | CCCCC(=C=CC[C@H](O)c1ccccc1OCCO)CCO | -0.0677 | -0.0854 (inactive) | 0.235 (inactive) | 4.29 (inactive) | 1.37 (inactive) | -0.356 | -0.0762 | -0.309 | 0.0868 | 0.704
12 | C=C(/C=C\CNS(=O)(=O)c1ccc(C)cc1)[C@H](O)[C@H]1CCCN1S(=O)(=O)c1ccccc1[N+](=O)[O-] | 0.0313 | -4.19 (inactive) | 0.227 (inactive) | 13 (active) | 0.121 (inactive) | -0.0435 | -0.0986 | 0.345 | -0.0414 | 0.17
13 | COc1ccc([Si](C)(C)[C@H]2[C@H](CC(=O)N(CCO)Cc3ccccc3)O[C@@]3(C(=O)N(c4ccccc4)c4ccccc43)[C@@H]2C)cc1 | 0.318 | -7.96 (inactive) | -0.164 (inactive) | 16.4 (active) | -3.89 (inactive) | 0.862 | -0.0986 | 0.0895 | -0.364 | 1.2
14 | COCCCNC(=O)[C@]1(Cc2ccccc2CN=[N+]=[N-])N=C(c2ccc(OCCCO)cc2)O[C@@H]1c1ccccc1N=[N+]=[N-] | 0.693 | -4.12 (inactive) | 0.206 (inactive) | 2 (inactive) | -0.786 (inactive) | 0.437 | 0.4 | 0.637 | 0.557 | -0.448
15 | O=C1C2C=CC(C(O)c3ccccn3)N(Nc3ccc([N+](=O)[O-])cc3)C2C(=O)N1c1ccccc1 (stereo not given) | 0.333 | -0.476 (inactive) | -0.277 (inactive) | 0.379 (inactive) | -0.0636 (inactive) | 1.24 | 0.0589 | -0.146 | 0.098 | 0.04
16 | COc1cccc(C)c1NC(=O)O[C@H]1[C@H](OC(=O)Nc2ccc3c(c2)OCO3)[C@H](OC(=O)Nc2ccc3c(c2)OCO3)[C@@H](OC)O[C@@H]1CO | 0.469 | -2.59 (inactive) | 1.05 (inactive) | 0.558 (inactive) | -1.04 (inactive) | 1.2 | 0.226 | -0.148 | 0.533 | 2.02
17 | C=C[C@H](OC)[C@@H](O)c1ccc(OC)c(O)c1 | -0.444 | 0.97 (inactive) | -1.34 (inactive) | 0.222 (inactive) | -0.904 (inactive) | -1.56 | -0.29 | -0.874 | -0.695 | -0.734
18 | COCCOC(=O)N1C(=O)[C@@]2(c3cc(C#CCCO)ccc31)[C@H](C(=O)N1CCN(c3ncccn3)CC1)[C@H]1C(=O)O[C@H](c3ccccc3)[C@H](c3ccccc3)N1[C@@H]2c1ccc(OCCO)cc1 | 0.624 | -0.445 (inactive) | 0.386 (inactive) | 1.05 (inactive) | 0.136 (inactive) | 1.26 | 0.0528 | -0.279 | 0.458 | 1.99
19 | O=C/C=C/c1ccc(-c2ccccc2)cc1 | -0.166 | -2.73 (inactive) | 1.68 (inactive) | 2.11 (inactive) | 3.74 (inactive) | 0.175 | -0.101 | -0.0497 | 0.0552 | 0.083
20 | CO[C@H]1O[C@H](CO)[C@@H](OC(=O)Nc2ccccc2)[C@@H]2OC(=O)[C@@H](Cc3ccccc3)C/C=C/C[C@H](Cc3ccccc3)C(=O)O[C@@H]12 | 0.129 | -0.0611 (inactive) | -0.213 (inactive) | -0.403 (inactive) | -0.656 (inactive) | -0.304 | -0.0719 | 0.433 | 1.93 | 0.591
21 | O=C1OCC=C[C@H]2OC34C=CCN(Cn5nnc6ccccc65)C(=O)[C@H]3N(CCO)C(=O)[C@@H]4[C@@H]12 (stereo not given in full) | -0.26 | 0.473 (inactive) | 1.43 (inactive) | 0.455 (inactive) | 0.792 (inactive) | -1.02 | -0.208 | 1.09 | -1.8 | -0.793
22 | C[C@H]1C2[C@H](Cc3ccccc3)NC(=O)[C@]23C(=O)N[C@@H](Cc2ccccc2)C(=O)N2CCC[C@H]2C(=O)NC/C=C/CC/C=C/C3[C@@H]2O[C@]12C (stereo not given in full) | 0.241 | -2.38 (inactive) | -0.165 (inactive) | 0.941 (inactive) | -0.688 (inactive) | -0.423 | -0.0986 | -0.0723 | 0.49 | 0.975
23 | CC[C@@H]1C=C(C(=O)O)[C@H](c2cccc(Cl)c2)N1S(=O)(=O)c1ccc(C)cc1 | -0.23 | -0.733 (inactive) | 1.24 (inactive) | -0.322 (inactive) | -0.166 (inactive) | 0.326 | -0.0018 | 1.65 | 0.314 | -0.726
